About 8,800 targets were measured; listed, in parts, are those with a hit and a random draw of the rest. About 0.5% of all pairs of compound and target were hits. A number with no mark means an inactive call.
What was measured:
Experiment in all cases: log2 fold change, soluble protein after heating vs DMSO (PISA); higher = thermal stabilisation; K562 lysate, 10 uM; active = over 0.2 and 3.5 SD of the protein, either way, in both replicates (recomputed)
vemurafenib = compound: CCCS(=O)(=O)Nc1ccc(F)c(C(=O)c2c[nH]c3ncc(-c4ccc(Cl)cc4)cc23)c1F [vemurafenib]
Summary of the method: (§1)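 Quantification was by TMTpro 16plex LC-MS/MS with equalised channel sums, applied to the supernatant after 21,000xg for 90 min. Samples were crude K562 extract at 1 mg/mL protein in PBS pH 7.4 with 1 mM MgCl2, treated with 10 μM compound for 30 min, heated for 3 min across 48°C-58°C, pooled and brought to 0.5% NP-40 at 4°C. Values are log-two fold changes in thermal stability relative to solvent controls, from duplicates.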

[1] = compound: CCCS(=O)(=O)Nc1ccc(F)c(C(=O)c2c[nH]c3ncc(Cl)cc23)c1F
Summary of the method: as §1

barasertib = compound: CCN(CCCOc1ccc2c(Nc3cc(CC(=O)Nc4cccc(F)c4)[nH]n3)ncnc2c1)CCOP(=O)(O)O [barasertib]
Summary of the method: as §1

[2] = compound: CC[C@@H]1C(=O)N(C)c2cnc(Nc3ccc(C(=O)NC4CCN(C)CC4)cc3OC)nc2N1C1CCCC1
Summary of the method: as §1

volasertib = compound: CC[C@@H]1C(=O)N(C)c2cnc(Nc3ccc(C(=O)N[C@H]4CC[C@H](N5CCN(CC6CC6)CC5)CC4)cc3OC)nc2N1C(C)C [volasertib]
Summary of the method: as §1

[3] = compound: CCn1c(C(=O)N(C2CC2)C2CC2)cc2c3c(ncn3C)c(Nc3cc(C)n(C)n3)nc21
Summary of the method: as §1

[4] = compound: CCn1cc(-c2ccnc3[nH]c(-c4cccc(CN(C)C)c4)cc23)c(-c2ccc(NC(=O)N(C)C)cc2)n1
Summary of the method: as §1

[5] = compound: CN1CCC(CNc2ccc3ncc(-c4cccc(OC(F)(F)F)c4)n3n2)CC1
Summary of the method: as §1

saracatinib = compound: CN1CCN(CCOc2cc(OC3CCOCC3)c3c(Nc4c(Cl)ccc5c4OCO5)ncnc3c2)CC1 [saracatinib]
Summary of the method: as §1

sotrastaurin = compound: CN1CCN(c2nc(C3=C(c4c[nH]c5ccccc45)C(=O)NC3=O)c3ccccc3n2)CC1 [sotrastaurin]
Summary of the method: as §1

alvocidib = compound: CN1CC[C@H](c2c(O)cc(O)c3c(=O)cc(-c4ccccc4Cl)oc23)[C@H](O)C1 [alvocidib]
Summary of the method: as §1

Tubastatin A = compound: CN1CCc2c(c3ccccc3n2Cc2ccc(C(=O)NO)cc2)C1 [Tubastatin A]
Summary of the method: as §1

[6] = compound: CNC(=O)C1=CC=CC=C1NC2=NC(=NC=C2Cl)NC3=C(C=C(C=C3)N4CCOCC4)OC
Summary of the method: as §1

defactinib = compound: CNC(=O)c1ccc(Nc2ncc(C(F)(F)F)c(NCc3nccnc3N(C)S(C)(=O)=O)n2)cc1 [defactinib]
Summary of the method: as §1

[7] = compound: CNc1nc(-c2ccc3c(N)n[nH]c3c2)cc(N2C[C@@H](C(=O)NC3CCCCC3)CC[C@H]2C)n1
Summary of the method: as §1

encorafenib = compound: COC(=O)N[C@@H](C)CNc1nccc(-c2cn(C(C)C)nc2-c2cc(Cl)cc(NS(C)(=O)=O)c2F)n1 [encorafenib]
Summary of the method: as §1

[8] = compound: COC(=O)[C@H](CCSC)NC(=O)C1=C(C=C(C=C1)NC[C@H](CS)N)C2=CC=CC=C2
Summary of the method: as §1

alisertib = compound: COc1cc(Nc2ncc3c(n2)-c2ccc(Cl)cc2C(c2c(F)cccc2OC)=NC3)ccc1C(=O)O [alisertib]
Summary of the method: as §1

[9] = compound: COc1cc2nc(-c3cc(F)ccc3O)nc(N[C@@H]3CNC[C@H]3C(C)(C)O)c2cc1OC
Summary of the method: as §1

gefitinib = compound: COc1cc2ncnc(Nc3ccc(F)c(Cl)c3)c2cc1OCCCN1CCOCC1 [gefitinib]
Summary of the method: as §1

UniProt Q6PJG6, sequence (Q6PJG6 whole entry, looked up): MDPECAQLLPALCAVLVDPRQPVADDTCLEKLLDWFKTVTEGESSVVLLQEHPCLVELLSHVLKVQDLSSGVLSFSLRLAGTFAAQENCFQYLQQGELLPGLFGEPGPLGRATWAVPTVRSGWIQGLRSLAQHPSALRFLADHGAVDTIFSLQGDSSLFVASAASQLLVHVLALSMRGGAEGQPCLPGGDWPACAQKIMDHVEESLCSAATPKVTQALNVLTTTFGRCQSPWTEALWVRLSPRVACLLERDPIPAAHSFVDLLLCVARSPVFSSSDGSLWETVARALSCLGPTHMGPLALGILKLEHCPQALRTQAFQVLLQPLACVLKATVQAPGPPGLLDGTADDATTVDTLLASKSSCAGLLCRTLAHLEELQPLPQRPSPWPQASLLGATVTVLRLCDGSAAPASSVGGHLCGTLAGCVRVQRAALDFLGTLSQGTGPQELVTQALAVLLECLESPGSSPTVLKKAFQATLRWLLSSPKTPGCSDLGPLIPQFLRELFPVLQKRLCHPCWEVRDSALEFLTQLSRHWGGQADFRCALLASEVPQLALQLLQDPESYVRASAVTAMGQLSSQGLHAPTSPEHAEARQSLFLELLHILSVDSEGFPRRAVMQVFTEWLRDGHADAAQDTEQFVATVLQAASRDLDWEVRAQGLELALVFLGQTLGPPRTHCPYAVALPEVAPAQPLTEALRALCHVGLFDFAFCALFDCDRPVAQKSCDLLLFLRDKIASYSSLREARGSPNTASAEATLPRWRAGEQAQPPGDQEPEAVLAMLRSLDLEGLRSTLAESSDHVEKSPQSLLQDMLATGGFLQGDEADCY
UniProt Q9Y6H1, sequence (Q9Y6H1 whole entry, looked up): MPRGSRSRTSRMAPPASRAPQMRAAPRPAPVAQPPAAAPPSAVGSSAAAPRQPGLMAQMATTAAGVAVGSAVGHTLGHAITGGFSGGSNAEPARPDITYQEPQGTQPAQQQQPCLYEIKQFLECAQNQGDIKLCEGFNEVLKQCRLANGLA
UniProt Q7Z3E2, sequence (Q7Z3E2 whole entry, looked up): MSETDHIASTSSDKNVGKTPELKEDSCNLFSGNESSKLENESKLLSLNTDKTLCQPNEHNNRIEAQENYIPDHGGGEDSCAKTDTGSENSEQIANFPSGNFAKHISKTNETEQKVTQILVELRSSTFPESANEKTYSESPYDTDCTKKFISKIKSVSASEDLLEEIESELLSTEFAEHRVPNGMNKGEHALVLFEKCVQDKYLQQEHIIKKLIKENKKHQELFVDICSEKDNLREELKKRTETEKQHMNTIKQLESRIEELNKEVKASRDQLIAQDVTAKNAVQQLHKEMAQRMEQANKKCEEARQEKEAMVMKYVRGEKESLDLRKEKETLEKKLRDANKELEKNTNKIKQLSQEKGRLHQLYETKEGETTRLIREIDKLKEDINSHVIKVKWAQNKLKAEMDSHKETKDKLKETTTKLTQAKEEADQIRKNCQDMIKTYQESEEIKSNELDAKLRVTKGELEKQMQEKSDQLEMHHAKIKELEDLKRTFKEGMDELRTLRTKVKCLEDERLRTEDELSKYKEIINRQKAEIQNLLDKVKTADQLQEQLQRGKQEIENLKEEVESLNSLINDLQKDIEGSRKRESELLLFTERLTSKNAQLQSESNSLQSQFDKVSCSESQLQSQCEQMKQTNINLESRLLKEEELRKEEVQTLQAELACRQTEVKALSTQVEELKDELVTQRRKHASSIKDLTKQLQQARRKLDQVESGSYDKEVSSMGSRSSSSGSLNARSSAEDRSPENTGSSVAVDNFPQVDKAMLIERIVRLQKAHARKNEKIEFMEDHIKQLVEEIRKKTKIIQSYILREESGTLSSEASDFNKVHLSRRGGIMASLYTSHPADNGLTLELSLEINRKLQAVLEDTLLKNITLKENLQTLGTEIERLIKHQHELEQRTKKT
UniProt Q8N5I9, sequence (Q8N5I9 whole entry, looked up): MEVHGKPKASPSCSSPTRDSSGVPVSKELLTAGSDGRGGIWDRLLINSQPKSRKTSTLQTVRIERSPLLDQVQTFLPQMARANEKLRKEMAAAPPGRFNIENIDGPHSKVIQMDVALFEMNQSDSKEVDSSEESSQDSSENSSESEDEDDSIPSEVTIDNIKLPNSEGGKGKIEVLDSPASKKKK
UniProt P49069, sequence (P49069 whole entry, looked up): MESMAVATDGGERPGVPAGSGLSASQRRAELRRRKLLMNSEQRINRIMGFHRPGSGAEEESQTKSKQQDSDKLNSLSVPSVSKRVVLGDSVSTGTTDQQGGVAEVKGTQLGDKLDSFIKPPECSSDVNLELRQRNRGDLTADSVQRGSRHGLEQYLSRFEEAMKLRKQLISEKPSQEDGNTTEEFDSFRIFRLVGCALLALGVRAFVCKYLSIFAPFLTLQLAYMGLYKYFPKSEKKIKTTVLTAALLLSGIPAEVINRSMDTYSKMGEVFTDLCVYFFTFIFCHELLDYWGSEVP
UniProt Q8N4Q1, sequence (Q8N4Q1 whole entry, looked up): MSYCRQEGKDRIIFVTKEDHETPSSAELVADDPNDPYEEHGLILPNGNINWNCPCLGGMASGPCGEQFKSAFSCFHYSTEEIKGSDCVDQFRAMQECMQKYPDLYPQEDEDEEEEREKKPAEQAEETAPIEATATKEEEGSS
UniProt Q9BV29, sequence (Q9BV29 whole entry, looked up): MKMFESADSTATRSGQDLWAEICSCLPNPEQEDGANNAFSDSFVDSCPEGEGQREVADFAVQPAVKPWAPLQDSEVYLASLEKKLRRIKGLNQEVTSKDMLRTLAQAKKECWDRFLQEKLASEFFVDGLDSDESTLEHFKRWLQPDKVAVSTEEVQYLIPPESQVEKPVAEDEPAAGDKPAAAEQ
UniProt P04632, sequence (P04632 whole entry, looked up): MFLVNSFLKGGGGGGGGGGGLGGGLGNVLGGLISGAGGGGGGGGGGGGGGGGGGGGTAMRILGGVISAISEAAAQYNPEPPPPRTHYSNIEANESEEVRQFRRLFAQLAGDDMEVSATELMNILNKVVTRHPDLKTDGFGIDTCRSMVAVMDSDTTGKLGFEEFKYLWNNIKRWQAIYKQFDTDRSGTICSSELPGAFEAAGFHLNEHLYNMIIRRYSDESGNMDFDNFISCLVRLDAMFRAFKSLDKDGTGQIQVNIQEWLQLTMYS
UniProt Q12873, sequence (Q12873 whole entry, looked up): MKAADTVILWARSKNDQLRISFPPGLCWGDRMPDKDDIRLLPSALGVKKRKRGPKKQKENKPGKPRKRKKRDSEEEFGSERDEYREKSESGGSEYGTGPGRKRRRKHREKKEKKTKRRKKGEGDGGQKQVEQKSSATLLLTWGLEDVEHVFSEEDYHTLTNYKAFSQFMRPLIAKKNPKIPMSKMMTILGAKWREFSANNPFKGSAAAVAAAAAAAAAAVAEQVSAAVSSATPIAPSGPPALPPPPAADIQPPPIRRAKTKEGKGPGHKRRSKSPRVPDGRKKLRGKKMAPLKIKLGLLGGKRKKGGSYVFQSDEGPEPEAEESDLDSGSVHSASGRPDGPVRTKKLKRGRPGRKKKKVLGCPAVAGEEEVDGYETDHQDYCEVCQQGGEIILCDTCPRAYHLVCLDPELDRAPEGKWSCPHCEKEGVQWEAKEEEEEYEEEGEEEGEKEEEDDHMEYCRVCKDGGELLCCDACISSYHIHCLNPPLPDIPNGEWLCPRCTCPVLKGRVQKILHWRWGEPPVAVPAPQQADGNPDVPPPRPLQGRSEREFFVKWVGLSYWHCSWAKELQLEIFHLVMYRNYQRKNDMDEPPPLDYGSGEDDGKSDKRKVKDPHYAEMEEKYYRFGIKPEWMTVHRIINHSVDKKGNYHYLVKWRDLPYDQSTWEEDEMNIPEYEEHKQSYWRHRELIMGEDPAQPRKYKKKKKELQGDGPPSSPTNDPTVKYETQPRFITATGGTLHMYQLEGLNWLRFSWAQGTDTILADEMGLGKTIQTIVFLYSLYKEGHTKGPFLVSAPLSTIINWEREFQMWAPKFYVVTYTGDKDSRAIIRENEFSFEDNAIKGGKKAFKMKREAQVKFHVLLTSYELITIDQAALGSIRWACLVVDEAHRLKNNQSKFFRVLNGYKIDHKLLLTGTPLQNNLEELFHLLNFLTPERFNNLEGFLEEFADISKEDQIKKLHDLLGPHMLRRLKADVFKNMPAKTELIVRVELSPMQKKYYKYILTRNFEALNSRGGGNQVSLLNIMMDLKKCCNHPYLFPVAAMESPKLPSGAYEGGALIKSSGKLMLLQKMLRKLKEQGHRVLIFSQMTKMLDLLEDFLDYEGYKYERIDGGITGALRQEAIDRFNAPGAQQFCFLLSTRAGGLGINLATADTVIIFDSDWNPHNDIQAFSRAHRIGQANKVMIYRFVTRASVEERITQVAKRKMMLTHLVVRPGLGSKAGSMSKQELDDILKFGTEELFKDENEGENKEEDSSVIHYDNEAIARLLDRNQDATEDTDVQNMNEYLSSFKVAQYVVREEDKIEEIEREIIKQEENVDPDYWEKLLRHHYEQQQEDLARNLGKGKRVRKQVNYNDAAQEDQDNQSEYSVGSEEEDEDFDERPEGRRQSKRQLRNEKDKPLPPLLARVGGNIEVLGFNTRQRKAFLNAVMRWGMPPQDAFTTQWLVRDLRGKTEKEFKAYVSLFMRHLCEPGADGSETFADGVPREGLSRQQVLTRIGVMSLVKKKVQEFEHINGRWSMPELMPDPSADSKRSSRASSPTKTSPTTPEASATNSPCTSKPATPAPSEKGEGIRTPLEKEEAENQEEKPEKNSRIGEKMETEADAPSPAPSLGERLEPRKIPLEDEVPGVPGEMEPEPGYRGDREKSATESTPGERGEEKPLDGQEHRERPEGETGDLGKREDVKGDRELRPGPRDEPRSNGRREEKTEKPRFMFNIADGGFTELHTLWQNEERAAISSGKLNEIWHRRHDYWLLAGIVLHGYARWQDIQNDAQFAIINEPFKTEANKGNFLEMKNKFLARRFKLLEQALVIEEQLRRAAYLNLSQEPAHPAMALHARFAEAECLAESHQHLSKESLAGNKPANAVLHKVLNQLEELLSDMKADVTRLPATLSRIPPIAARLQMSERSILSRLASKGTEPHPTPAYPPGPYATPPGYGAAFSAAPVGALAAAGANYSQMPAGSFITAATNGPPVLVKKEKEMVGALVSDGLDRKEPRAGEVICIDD

Target	log2 fold change (vemurafenib)	log2 fold change [1]	log2 fold change (barasertib)	log2 fold change [2]	log2 fold change (volasertib)	log2 fold change [3]	log2 fold change [4]	log2 fold change [5]	log2 fold change (saracatinib)	log2 fold change (sotrastaurin)	log2 fold change (alvocidib)	log2 fold change (Tubastatin A)	log2 fold change [6]	log2 fold change (defactinib)	log2 fold change [7]	log2 fold change (encorafenib)	log2 fold change [8]	log2 fold change (alisertib)	log2 fold change [9]	log2 fold change (gefitinib)
CCDC32 isoform 2 (UniProt Q9BV29)	0.007	0	0.351	-0.041	0.021	-0.061	-0.246	0.065	0.021	-0.012	-0.102	-0.033	-0.061	0.095	0.04	0.055	-0.065	-0.098	-0.045	-0.026
CASP6 (UniProt P55212)	0.006	-0.012	-0.071	0.018	-0.017	0.025	0.242	0.013	-0.004	-0.016	-0.011	-0.003	0.067	0.039	-0.046	-0.015	-0.026	0.023	-0.029	0.061
ATAD1 (UniProt Q8NBU5)	0.052	-0.072	-0.008	0.024	-0.018	-0.041	-0.04	-0.03	-0.031	0.06	-0.047	-0.016	0.045	-0.054	0.006	-0.049	-0.042	-0.119	0.039	0.22
ATP11A (UniProt P98196)	-0.035	-0.015	0.006	0.019	0.026	0	-0.116	0.024	-0.01	0.063	-0.002	-0.047	-0.021	-0.017	-0.022	0.028	-0.065	-0.083	0.01	0.031
BRAT1 (UniProt Q6PJG6)	0.011	-0.014	0.042	-0.086	-0.046	0.055	-0.023	-0.007	0.016	0.037	-0.018	-0.143	0.031	-0.046	-0.041	0.01	0.024	-0.008	0.018	-0.007
CAPNS1 (UniProt P04632)	-0.032	0.021	0.11	-0.027	0.04	-0.006	-0.334 (active)	0.07	0.003	-0.012	0.021	-0.022	0.032	0.027	-0.005	0.022	-0.129	-0.012	-0.051	-0.062
CEPT1 (UniProt Q9Y6K0)	-0.031	0.006	0.08	-0.006	0.042	-0.079	-0.102	0.084	0.037	-0.008	-0.012	0.055	-0.024	0	-0.051	0.019	-0.025	0.054	-0.123	-0.036
CCDC51 (UniProt Q96ER9)	0.001	-0.008	0.027	-0.005	0.002	-0.009	0.262 (active)	-0.422 (active)	-0.034	-0.072	0.127	-0.037	-0.001	0.008	0.038	-0.008	-0.001	0.016	-0.066	0.022
CHD3 isoform 3 (UniProt Q12873)	-0.033	0.009	0.035	-0.02	-0.018	-0.039	-0.066	-0.027	0.001	0.004	0.003	-0.074	0.015	0.006	0.02	0.029	0.085	0.047	0.01	-0.014
C12orf45 (UniProt Q8N5I9)	-0.015	-0.017	-0.022	0.009	0.008	0.023	-0.243	0.116	-0.022	-0.026	-0.13	0.007	0.004	-0.042	0.036	0.05	-0.06	0.016	0.01	0.011
CAMLG (UniProt P49069)	-0.027	0	-0.021	0.026	0.002	-0.089	0.257 (active)	-0.04	-0.026	-0.002	0.051	-0.037	0.044	0.067	-0.012	0.09	-0.13	0.136	0.006	0.028
CHCHD4 isoform 2 (UniProt Q8N4Q1)	0.144	0.015	0.109	0.072	0.057	-0.1	-0.415 (active)	0.228	0.05	-0.007	-0.145	0.026	0.027	-0.044	0.045	0.062	-0.039	0.024	0.016	-0.015
CHCHD2 (UniProt Q9Y6H1)	0.076	-0.025	0.011	0.102	0.086	0.108	0.16	-0.094	-0.011	0.054	-0.061	0.031	-0.003	-0.079	-0.024	-0.044	-0.126	-0.051	-0.033	0.28
BCL2L12 (UniProt Q9HB09)	-0.032	0.08	0.166	0.013	-0.06	0.087	0.018	0.116	0.057	-0.007	0.012	0.016	-0.087	0.113	-0.059	-0.207	0.023	0.008	0.1	-0.062
CALM2 (UniProt P0DP24)	0.028	0.011	0.564 (active)	0.038	0.024	-0.079	-0.22	0.237	0.029	0	-0.063	0.018	-0.059	-0.016	0.124	0.03	-0.085	0.011	0.026	-0.13
CCDC186 (UniProt Q7Z3E2)	-0.007	0.069	-0.029	0.069	0.031	0.019	0.332 (active)	-0.033	-0.003	-0.054	0.056	0.004	0.062	-0.012	-0.029	0.067	-0.004	0.015	0.004	0.055
